This note sets out measurements from PubChem BioAssay (EPA / NIEHS).

The source made the active and inactive calls. Rule for the calls: active = hit-call score of the fitted dose curve at least 0.9, where 1 is the maximum; inactive = score below 0.9.

Read-out in this experiment: Plasminogen activator inhibitor-1 (PAI1), SERPINE1 (gene 5054)
The experiment in a line: BSK_MyoF_PAI1: BioMAP Diversity Plus: MyoF Assay for Plasminogen activator inhibitor-1 (PAI1) Biomarker Activity (AID 2284256). The settings on record: primary human lung fibroblasts. The procedure: BSK_MyoF is a cell-based, multiplexed-readout assay that uses lung fibroblasts, […], with measurements taken at 24 hours after chemical dosing in a microplate: 96-well plate.BSK_MyoF_PAI1 is an assay component measured in the BSK_MyoF assay. It measures PAI-1 antibody related to regulation of gene expression using ELISA technology.Data from the assay component BSK_MyoF_PAI1 was analyzed at the endpoint, BSK_MyoF_PAI1, in the positive analysis fitting direction relative to DMSO as the negative control and baseline of activity. Using a type of binding reporter, gain or loss-of-signal activity can be used to understand protein changes. To generalize the intended target to other relatable targets, this assay endpoint is annotated to the 'cytokine' intended target family, where the subfamily is 'plasmogen activator inhibitor'.
The levels of cell surface (or secreted, indicated by the prefix "s") biomarker endpoints were measured by ELISA. Overt cytotoxicity to cells in confluent adherent cultures (all systems other than the BT system) was assessed by measuring total protein levels using sulforhodamine B (SRB) staining in parallel cultures at the time of biomarker measurements, indicated as SRB endpoints. For proliferation assays for adherent cell types, individual cell types are cultured at sub-confluence and relative cell numbers quantified by SRB staining at time points optimized for each system (48 h: 3C and CASM3C systems; 72 h: BT and HDF3CGF systems; 96 h: SAg system). SRB was performed by staining cells with 0.1% SRB after fixation with 10% TCA and reading wells at 560 nm.Viability and proliferation of PBMC (T cells) was quantified by Alamar Blue reduction for the SAg and BT systems. For PBMC viability (referred to as PBMC Cytotoxicity within the assay endpoint names), cells were plated (75,000/well in a 96-well plate) and then chemical samples added for 1 h before addition of activators, SEB and TSST-1 (20 ng/mL final concentration each). Cells were incubated for 90 h. Then, Alamar Blue (20 uL/well) (Invitrogen, Cat DAL1100) was added for 6 h, and the plates were read with a fluorescence microplate reader at 546/580 nm (excitation/emission). For PBMC proliferation, cells were plated and activated as above but incubated for only 16 h prior to addition of Alamar Blue. Plates were read after 6 h.
The AC50 is the midpoint of the concentration-response curve, whichever way the signal moves. Take `CCCCCCCCCCCCS`: the half-maximal activity concentration (AC50) was 20000 nM (active). `OCCN1CCOCC1`: the outcome was inactive. For `C=CC(=O)OCC(CO)(COC(=O)C=C)COC(=O)C=C`, the concentration at half-maximal activity (AC50) is 2880 nM (active). Same read-out and setting: with `CC(=O)CCC=C(C)CCC=C(C)C` the figure was 16 nM (active). `CC=CC(=O)C1=C(C)C=CCC1(C)C`: the result was inactive.

Consider `C=C(F)C(=O)OC(C(F)(F)F)C(F)(F)F`, for which the outcome was inactive.

`CC1(C)[C@H](C=C(Cl)Cl)[C@H]1C(=O)OCc1cccc(Oc2ccccc2)c1`: the outcome was inactive. The same measure, in the same setting: with `COc1ccccc1NC(=O)CC(C)=O` the entry was “inactive”; with `CC(=O)OC(C)(C)C1CC=C(C)CC1` (stereo not given), “inactive”; with `c1ccc(Sc2ccccc2)cc1`, “inactive”. On the same count and under the same terms, with `C=C(C)C(=O)OCCC(F)(F)C(F)(F)C(F)(F)C(F)(F)C(F)(F)C(F)(F)C(F)(F)C(F)(F)F` the entry was “inactive”; with `CCCCCCCCCC(=O)OCC`, “inactive”. `CC(=O)OCC=C(C)CCC=C(C)CCC=C(C)C`: the result was inactive.

Regarding `O=S(=O)(O)C(F)(F)C(F)(F)OC(F)(F)C(F)(F)F`, the outcome was inactive.

On to `NC(=O)c1c(Cl)cccc1Cl`, for which the AC50 was 4480 nM (active). Consider `CCOC(=O)CCCCCCCCC(=O)OCC`, for which the result was inactive. `CCCCCCCC1CCCC1=O` (stereo not given): the outcome was inactive. Same read-out and setting: with `CCC(=O)OCC=Cc1ccccc1` the entry was “inactive”; with `O=C(O)C(F)(F)C(F)(F)C(F)(F)C(F)(F)C(F)(F)C(F)(F)C(F)(F)C(F)F`, “inactive”. On to `C=C1CC/C=C(\C)CC[C@@H]2[C@@H]1CC2(C)C`, for which the AC50 was 20000 nM (active). Take `CCOC(=O)C=Cc1ccccc1`: the outcome was inactive. As for `O=S1(=O)CC(Cl)(Cl)C(Cl)(Cl)C1`, the AC50 is 2620 nM (active). Regarding `c1ccc2c(c1)-c1ccc3ccc4cccc5cc-2c1c3c45`, the half-maximal activity concentration (AC50) was 1240 nM (active).

In the case of `OCC(F)(OC(F)(F)C(F)(OC(F)(F)C(F)(F)C(F)(F)F)C(F)(F)F)C(F)(F)F` (stereo not given), the outcome was inactive.

`CC(C)Cc1ccc(C(C)C(=O)O)cc1` (stereo not given): the outcome was inactive.

Take `O=C1OC2(c3ccc(O)cc3Oc3cc(O)ccc32)c2ccccc21`: the result was inactive. Same read-out and setting: with `Nc1ccc(N)c([N+](=O)[O-])c1` the entry was “inactive”. The same measure, in the same setting: with `O=C(O)C(F)(F)OC(F)(F)C(F)(F)OC(F)(F)C(F)(F)C(F)(F)C(F)(F)F` the entry was “inactive”; with `CC(C)(C)c1cccc(O)c1`, “inactive”. Still for that read-out and setting: with `CC1=CC(C)C(C=O)C(C)C1` (stereo not given) (tested in a mixture with another compound) the entry was “inactive”.
